Data on 49 compounds can be found in PubChem BioAssay AID651965 (National Center for Advancing Translational Sciences (NCATS), 2013).

Out of some 340,000 compounds screened, about 6,400 (1.9%) were called active. Not shown: some 4% with an inconclusive outcome. What follows is part of a selection rich in actives, with near analogues and random picks from the rest. A number with no mark means an inactive call. The call rests on the fitted dose curve; in most records, active means well fitted falling curve with a large enough effect; inconclusive means small, poorly fitted or top-dose-only effect; inactive means no such curve, though single readings can be large or run the other way.

The test deals with ATP-dependent Clp protease proteolytic subunit (Bacillus subtilis (strain 168)) (UniProt P80244). As to the kind of experiment: qHTS Assay for Activators of ClpP. Further: the source files actives as falling curves though it sought activators and does not explain the sign; nearly all actives have a fitted effect of over 65% in size. To be noted: purified B. subtilis ClpP, FRET peptide cleavage, 20 min; series mostly up to 57.5 µM; activity change, negative = active: at the top concentration. The text has this: The Clp protease proteolytic subunit (ClpP) is the core unit of the Clp complex belonging to the peptidase family S14 that hydrolyzes protein into small peptides in the presence of ATP and magnesium. It is ubiquitously expressed and is the major protease in bacteria. […] Unlike common antibiotics that simply interfere with the essential enzyme activity, ADEP binding activates the ClpP core in the absence of the regulatory Clp-ATPases leading to uncontrolled proteolysis and eventually cell death. Activators binding to the docking site on ClpP can also block formation of the ClpXP and ClpA/C-P holoenzyme complexes interfering with the normal biological functions of ClpP and thus have the potential to become new anti-microbials.
Chain of ATP-dependent Clp protease proteolytic subunit (Bacillus subtilis (strain 168)) (P80244 whole entry, looked up): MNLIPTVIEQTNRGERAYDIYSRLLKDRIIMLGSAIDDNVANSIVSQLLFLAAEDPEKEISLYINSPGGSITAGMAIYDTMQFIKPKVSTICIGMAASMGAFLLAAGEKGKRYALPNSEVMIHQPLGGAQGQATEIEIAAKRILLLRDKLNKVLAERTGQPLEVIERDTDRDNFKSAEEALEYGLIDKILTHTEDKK
To identify activators of ClpP, a FRET based quenching reversal assay was developed using a purified B. subtilis ClpP and a decapeptide substrate (FRET-FV). The FRET-FV is tagged with a fluorescent molecule amino benzoic acid (donor) at the N-terminus and a nitrotyrosine quencher (acceptor) at the C-terminus. FRET-FV cleaves upon activation of ClpP with ADEP treatement and reverses the quenching effect of the nitrotyrosine causing an increase in fluorescence emission signal at 430nm. This assay was used to screen the Molecular Libraries Small Molecule Repository (MLSMR).
NIH Molecular Libraries Probe Production Centers Network [MLPCN]
NIH Chemical Genomics Center [NCGC]
Assay Submitter (PI): Michael Maurizi, National Cancer Institute
Two and a half microL/well of purified enzyme solution (final concentrations 10 microg/mL B. subtilis ClpP in 100 mM Tris/HCl pH8, 100 mM KCl, 0.05% low protease BSA, 2.5% glycerol, 0.01% Tween-20 buffer) was dispensed into 1536-well assay plates (Greiner, black solid, medium-binding plates) with Aurora Discovery BioRAPTR Flying Reagent Dispenser (FRD, Beckton-Dickenson). Compound solution (23 nL) was transferred to the assay plate using Kalypsys pin tool equipped with a 1536-pin tool. […] FRET signals at time 0 and after 20 min room temperature incubation were obtained using the PerkinElmer Envision plate reader with 320nm excitation and 430nm emission filters. Delta FRET value (Time 20 - Time 0) was calculated and normalized to the delta FRET value of positive control ADEP (5.8 microM final concentration) and negative control DMSO and no enzyme wells.
Take `O=C(c1cncc(Br)c1)N1CCN(c2ccc([N+](=O)[O-])cc2)CC1`: the Potency is 28.2 µM (active). As to `COC(=O)[C@@]12C[C@@H](CC(=O)N3CCC(c4ccccc4)CC3)C(=O)N(Cc3ccccc3)C1=CCC(C)(C)C2`, the “activity change, negative = active” value is 1.79%. The same measure, in the same setting: the figure for `CN(C)c1ccc(/C=C/C=C/c2ccnc3ccccc23)cc1` is 1.11%. Same read-out and setting: the figure for `O=C(NCCN1CCOCC1)c1cc(Sc2cccc(Cl)c2)nc2ccccc12` is -1.49%; for `COC(=O)[C@]12CCCCC=C1N(Cc1cccc3ccccc13)C(=O)[C@H](CC(=O)N1CCOCC1)C2` it is -2.63%. Same read-out and setting: under `CCCNC(=O)C1(C)CCN(C(=O)c2cc(F)ccc2C)C1` (centres undefined) stands 0.883%. Regarding `O=C(O)c1ccccc1-c1ccccc1C(=O)NCCc1ccccc1`, the “activity change, negative = active” value was 0.88%. As to `CCCCn1c(N)c(N(CCC(C)C)C(=O)c2ccc(COc3ccccc3)o2)c(=O)[nH]c1=O`, the “activity change, negative = active” value was -5.35%. Take `Cc1ccc(Nc2nc(N3CCOCC3)nc(N3CCOCC3)n2)cc1Cl`: the “activity change, negative = active” value was 1.71%.

`CCOC(=O)C1(C)CCCN(C(=O)c2cccc(Cl)c2)C1` (centres undefined): the “activity change, negative = active” value is 2.42%. Same read-out and setting: under `CC(C)(C)c1nc(NCC2CCCO2)c2nnn(Cc3ccccc3)c2n1` (centres undefined) stands -0.0891%; under `Cc1nc2ccccc2nc1CC(O)(c1ccccc1)c1ccccc1`, 1.05%. Same read-out and setting: under `CCCOc1ccc(-c2cccc(NS(=O)(=O)c3ccccc3)c2)nn1` stands -0.0705%. Consider `CCS(=O)(=O)Nc1cccc(-c2cc(-c3ccccc3)c3cc(C)ccc3n2)c1`, for which the Potency was 31.6 µM (active). In the case of `CC1(C(=O)NCc2ccc(F)c(F)c2)Cc2c(-c3ccc4c(c3)OCO4)ccnc2O1` (centres undefined), the “activity change, negative = active” value was 5.31%. Still for that read-out and setting: under `Nc1ncnc2c1ncn2[C@@H]1O[C@H](C(=O)N2CCSC2)[C@@H](O)[C@H]1O` stands 0.957%. In the case of `COc1ccc2nc(/N=C(\N)NC(=O)Nc3ccccc3)nc(C)c2c1`, the Potency is 14.1 µM (active). Consider `COC(=O)Cc1c(-c2[nH]c3ccccc3c2CC(=O)OC)[nH]c2ccccc12`, for which the Potency is 28.2 µM (active). In the case of `CSc1ccc(-c2c(C#N)c(N)nc3c2c(C)nn3-c2ccccc2)cc1`, the Potency was 22.4 µM (active). Consider `Cc1ccc(N(CCC(=O)O)S(=O)(=O)c2cccc(C(F)(F)F)c2)cc1`, for which the Potency was 31.6 µM (active).

Take `Cc1c(C(=O)NCc2ccc(C#N)cc2)sc(=O)n1Cc1ccc(C(=O)N(C)C)cc1`: the “activity change, negative = active” value is 1.14%. As for `CC1(c2cccc([N+](=O)[O-])c2)CC(C)(C)N(C(=O)c2ccccc2)c2ccccc21` (centres undefined), the “activity change, negative = active” value is -0.902%. For `O=C(Nc1ccccc1)N1CCC(C(=O)N2CCN(Cc3ccccc3)CC2)CC1`, the “activity change, negative = active” value is -1.62%. For the compound `CC(C(=O)O)N1C(=O)c2cccc3cccc1c23` (centres undefined), the “activity change, negative = active” value is -2.92%. Still for that read-out and setting: the figure for `O=C1NC[C@H](Cc2ccc(O)cc2)N(C[C@H]2CCCN2C[C@H](Cc2ccccc2)N2C[C@H](Cc3ccccc3)N(CCc3ccccc3)C(=O)C2=O)C1=O` is -3.18%; for `O=C(CN1CCOCC1)Nc1c2c(nc3c1CCC3)CCC2` it is -0.252%.

Consider `COc1ccc(OCCn2ccnc2C)cc1`, for which the Potency was 3.16 µM (active). Take `N#Cc1ccc[n+](CC(=O)c2ccc(F)cc2)c1`: the “activity change, negative = active” value was 0.138%. Take `Cc1ccc(-c2cc(C(F)(F)F)n3ncc(C(=O)N4CCCCC4c4cccnc4)c3n2)cc1` (centres undefined): the “activity change, negative = active” value is -17.6%. As for `O=C(NCc1ccc(F)cc1)c1cc(C2CCCCN2C(=O)C2CCCCC2)on1` (centres undefined), the “activity change, negative = active” value was 0.616%. On the same count and under the same terms, under `CN(C)c1ccc(-c2nnc(-c3cccnc3)o2)cc1` stands 0.624%.

As to `COC(=O)C1(C(=O)OC)C/C=C\CN(S(=O)(=O)c2ccccc2[N+](=O)[O-])CCC1`, the “activity change, negative = active” value was 0.858%. Still for that read-out and setting: under `Nc1nc2c(Br)ccc(Br)c2cc1C(=O)NCCc1ccccc1` stands 0.0907%; under `c1ccc(Cc2c(-c3ccco3)nc3c4ccccc4ccn23)cc1`, 4.55%. As for `COc1ccc(/C=N/NC(=O)CNC(=O)c2ccc(S(=O)(=O)N3CCCC3)cc2)c(OC)c1`, the “activity change, negative = active” value was -0.301%. `O=C(c1cc(-c2ccco2)nc2ccccc12)N(Cc1nnc(-c2ccc(Cl)cc2)o1)C1CC1`: the Potency was 28.2 µM (active). As for `CCc1ccc(OCCCn2c(CCCNC(=O)C3CCCCC3)nc3ccccc32)cc1`, the “activity change, negative = active” value is 1.41%. Take `O=C(O)C1=C/C(=C/C=[N+]2c3cc(O)c(O[C@H]4OC(CO)[C@@H](O)[C@@H](O)[C@@H]4O)cc3C[C@@H]2C(=O)[O-])C[C@H](C(=O)O)N1` (some centres undefined): the “activity change, negative = active” value was -1.44%. Take `COc1cc2nc(N3CCCN(C)CC3)nc(NC3CC3)c2cc1OC`: the “activity change, negative = active” value is 4.13%. As for `CCN1C(=O)[C@H]2[C@@H](c3ccc(C(F)(F)F)cc3)N[C@]3(CCCN(Cc4ccc(Br)cc4)C3=O)[C@H]2C1=O`, the “activity change, negative = active” value is -0.527%. Still for that read-out and setting: the figure for `COCCCn1c(C(=O)NC2CCCCC2)cc2c(=O)n3cccc(C)c3nc21` is 3.95%; for `NS(=O)(=O)c1ccc(CCNC(=O)c2ccc(Cl)c(S(=O)(=O)N3CCCCCC3)c2)cc1` it is -3.6%.

`Cc1nn(-c2ccccc2)nc1C(=O)OCC(=O)N1CCCCC1C` (centres undefined): the Potency is 10 µM (active). Take `COc1ccc(C2Nc3ccc(NC(=O)COC(C)=O)cc3C(=O)N2Cc2ccccc2)cc1COc1ccc(NC(C)=O)cc1` (centres undefined): the “activity change, negative = active” value is 61.6%. The same measure, in the same setting: the figure for `Cc1ccc(-c2nc3c(C)cc(Br)cn3c2Cc2ccccc2)cc1` is -4.79%; for `CCOC(=O)N1CCN(C(=O)C(=O)Nc2sc3c(c2C#N)CC(C)(C)OC3)CC1` it is -0.849%. For the compound `Cc1nc2ccc(NC(=O)C3CCCCC3)cc2s1`, the “activity change, negative = active” value was -1.11%. Consider `Cc1c(NC(=O)C(C)(C)C)cccc1-c1nc2ccccc2s1`, for which the “activity change, negative = active” value was -1.86%. Still for that read-out and setting: under `COc1ccc(Br)c(Cn2c(C)c(C(=O)NCc3cccs3)sc2=O)c1` stands 1.44%.
